34 compounds from PubChem BioAssay (NCATS) can be followed below.

Results filed as inconclusive are left out. Active and inactive are the calls of the source. The call rests on the fitted dose curve; in most records, active means well fitted inhibition curve with a large enough effect; inconclusive means small, poorly fitted or top-dose-only effect; inactive means flat fitted curve, though single readings scatter.
On the % scale 0 is the no-effect control and ±100 the full control effect; potency means the concentration at half of the fitted maximal effect.

For this experiment, the system named is WaGa. The experiment in a line: qHTS assay to identify novel small-molecules to repurpose for Merkel cell carcinoma treatment (AID 1296009). Further: nearly all actives have a fitted effect of over 60% in size. Conditions: MCC and control cell lines, CellTiter-Glo viability, 72 h; series mostly up to 46 µM; activity change, negative = cytotoxicity: at the top concentration. Summed up: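 Cells were treated for 72 hr at 37 degree celsius with compounds in 8- or 11-point dose response. Viability was read by CellTiter-Glo luminescence, normalized to no-cell (cytotoxicity) and DMSO controls.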
(In general: qHTS replaces the single test concentration by a dilution series.)
Turning to `COc1ccc2c(c1)CN(C)CC2c1ccc(Cl)c(Cl)c1` (centres undefined), the “activity change, negative = cytotoxicity” value was -13.4% (inactive). For `O=S(=O)(F)Cc1ccccc1`, the “activity change, negative = cytotoxicity” value was -4.84% (inactive).

For the compound `CC(=Cc1csc(C)n1)[C@@H]1C[C@H]2O[C@]2(C)CCC[C@H](C)[C@@H](O)[C@@H](C)C(=O)C(C)(C)[C@@H](O)CC(=O)O1`, the “activity change, negative = cytotoxicity” value was -46.7% (inactive).

Turning to `C#CC1(O)CCC2C3CCC4=CC(=O)CCC4(C)C3CCC21C` (centres undefined), the “activity change, negative = cytotoxicity” value is -11.6% (inactive). Take `CC[C@@H](C(N)=O)N1CCCC1=O`: the “activity change, negative = cytotoxicity” value is -2.69% (inactive).

Regarding `CN1[C@H]2CC(O)C[C@H]1[C@H]1O[C@H]12` (some centres undefined), the “activity change, negative = cytotoxicity” value was -19.4% (inactive). On to `CC(C)[C@]12O[C@@H]1[C@@H]1O[C@]13[C@]1(O[C@H]1C[C@@H]1C4=C(CC[C@@]13C)C(=O)OC4)[C@H]2O`, for which the “activity change, negative = cytotoxicity” value is -41.9% (inactive). Turning to `CC1=NN=C(c2ccc(N)cc2)c2cc3c(cc2C1)OCO3`, the “activity change, negative = cytotoxicity” value was -2.48% (inactive). Take `CO[C@H]1CCC(O[C@H]2C[C@H]([C@]3(C)CC[C@]4(C[C@H](O)[C@@H](C)[C@@H]([C@@H](C)C=C(C)C(=O)[C@H](C)C[C@H](C)C(=O)O)O4)O3)O[C@]3(O[C@@H]([C@H]4O[C@@](O)(CO)[C@H](C)C[C@H]4C)C[C@H]3C)[C@H]2C)O[C@H]1C` (some centres undefined): the Potency was 935 nM (active). With `CC(=O)OCC1=C(C(=O)O)N2C(=O)[C@@H](N)[C@@H]2SC1`, the “activity change, negative = cytotoxicity” value was -1.63% (inactive). On to `C[C@]12COC(=O)C[C@@H]1CC[C@@H]1[C@H]2CC[C@@]2(C)[C@H]1CC[C@]2(C)O`, for which the “activity change, negative = cytotoxicity” value was -5.65% (inactive).

In the case of `COC(=O)[C@@H](N)CCCN=C(N)N[N+](=O)[O-]`, the “activity change, negative = cytotoxicity” value was 4.15% (inactive). For `COc1ccc2c(c1)[C@]13CCCCC1C(C2)N(C)CC3` (some centres undefined), the “activity change, negative = cytotoxicity” value was 1.45% (inactive). Consider `O=c1cccc2n1CC1CNC[C@H]2C1`, for which the Potency is 2350 nM (active). The same measure, in the same setting: then `COC[C@H]1OC(=O)c2coc3c2[C@@]1(C)C1=C(C3=O)[C@@H]2CC[C@H](O)[C@@]2(C)C[C@@H]1OC(C)=O`, with 10500 nM (active). Consider `COCC1(CO)C(=O)C2CCN1CC2` (centres undefined), for which the Potency is 1320 nM (active). As to `CN[C@@H]1Cc2cccc3[nH]c(=O)n(c23)C1`, the “activity change, negative = cytotoxicity” value is -1.86% (inactive). In the case of `O=C1CCC[C@@H]2[C@H]3CCCN4CCC[C@@H](CN12)[C@@H]34`, the “activity change, negative = cytotoxicity” value is -3.81% (inactive). Still for that read-out and setting: then `CC(O)=C(C#N)C(=O)Nc1cc(Br)ccc1Br`, with -6.15% (inactive); and `CC(=Cc1csc(C)n1)[C@@H]1C[C@H]2O[C@@H]2CCC[C@H](C)[C@@H](O)[C@@H](C)C(=O)C(C)(C)[C@@H](O)CC(=O)O1`, with -53.8% (inactive).

For `CCOC(=O)c1c(C(C#N)=CN)c2ccc(Cl)c(Cl)c2n1C`, the “activity change, negative = cytotoxicity” value was -4.04% (inactive).

On to `C=C[C@@H]1CN2CCC1C[C@H]2[C@H](O)c1ccnc2ccccc12` (some centres undefined), for which the “activity change, negative = cytotoxicity” value is 4.99% (inactive). As to `CCCC[N+]1(C)[C@H]2CC(OC(=O)[C@H](CO)c3ccccc3)C[C@H]1[C@H]1O[C@H]12` (some centres undefined), the “activity change, negative = cytotoxicity” value was -4.61% (inactive). `Clc1ccccc1C(c1ccccc1)(c1ccccc1)n1cccn1`: the “activity change, negative = cytotoxicity” value is -1.57% (inactive). Same read-out and setting: then `C[C@H]1CCCC=CC2C[C@H](O)C[C@@H]2[C@H](O)C=CC(=O)O1` (some centres undefined), with -96.6% (inactive); and `C[C@H]([C@H](O)CCC(C)(C)O)[C@H]1CC[C@@]2(O)C3=CC(=O)[C@@H]4C[C@@H](O)[C@@H](O)C[C@]4(C)[C@@H]3CC[C@]12C`, with -2.23% (inactive). In the case of `C1=C2CCCN[C@H]2[C@@H]2C[C@H]1[C@@H]1CCCCN1C2`, the “activity change, negative = cytotoxicity” value was -0.799% (inactive). With `N=c1c2c(-c3ccccc3)c(-c3ccccc3)n(Cc3ccccc3)c2ncn1C1CCC(O)CC1` (centres undefined), the Potency is 2640 nM (active).

For `CC(C)(O)C=CC(=O)[C@](C)(O)[C@H]1[C@H](O)C[C@]2(C)[C@@H]3CC=C4[C@@H](C=C(O)C(=O)C4(C)C)[C@]3(C)C(=O)C[C@@]12C`, the Potency is 93.5 nM (active). As for `CCN1C[C@]2(OC(=O)c3ccccc3NC(C)=O)CC[C@H](OC)[C@@]34[C@H]5CC6[C@@H](OC)C[C@](O)(C(C[C@@H]23)[C@@H]14)[C@@]5(O)[C@@H]6OC`, the “activity change, negative = cytotoxicity” value was 6.39% (inactive). Regarding `C[C@]12Cc3cn[nH]c3C[C@@H]1CC[C@@H]1[C@H]2CC[C@@]2(C)[C@H]1CC[C@]2(C)O`, the “activity change, negative = cytotoxicity” value was -4.65% (inactive). `Oc1ccc2c3c1O[C@H]1c4[nH]c5c(c4C[C@@]4(O)[C@@H](C2)N(CC2CC2)CC[C@]314)C[C@@]1(O)[C@H]2Cc3ccc(O)c4c3[C@@]1(CCN2CC1CC1)[C@H]5O4`: the “activity change, negative = cytotoxicity” value was 2.44% (inactive).

As for `C=CCON=C(C[C@H]1O[C@@H]2O[C@]3(C)CC[C@@H]4[C@H](C)CC[C@@H]([C@H]1C)[C@@]24OO3)[C@H]1O[C@@H]2O[C@]3(C)CC[C@H]4[C@H](C)CC[C@@H]([C@@H]1C)[C@@]24OO3`, the Potency is 1050 nM (active). For `CC=C(C)C(=O)O[C@H]1C(C)=C2[C@@H]3OC(=O)[C@@](C)(O)[C@@]3(O)[C@@H](OC(=O)CCC)C[C@](C)(OC(C)=O)[C@@H]2[C@@H]1OC(=O)CCCCCCC`, the Potency is 1660 nM (active).
